Assay results published in PubChem BioAssay (Tox21).
Several values for one entry are separate records, joined by “and”; a condition that tells them apart may be missing. Equal values may be shown once. Results filed as inconclusive are left out. Some compounds were tested as several samples or in several runs, with calls that do not always agree. Activity calls are given as the source filed them. Unless noted, the call rests on the fitted dose curve; in most records, active means well fitted curve in the direction sought with a large enough effect in the repeat runs; inconclusive means weak or mixed curves; inactive means no such curve, though single readings can be large; an effect the other way counts as inactive or inconclusive.

What was measured:
[1] = qHTS assay to identify small molecule agonists of the estrogen receptor alpha (ER-alpha) signaling pathway in the presence of an antagonist - cell viability counter screen (AID 1259386);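 further: cells exposed to compounds for 22 h at 37 °C before the viability read; nearly all actives have a fitted effect of over 30% in size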; further: potency means the concentration at half of the fitted maximal effect
Method in brief: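 The test measures whether compounds kill ER-alpha reporter cells (VM7Luc4E2) under antagonist co-treatment (ICI-182,780, 10.0nM). Fluorescence from CellTiter-Fluor is read after a 22hr exposure.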

[2] = qHTS assay to identify small molecule antagonists of the progesterone receptor (PR) signaling pathway - cell viability counter screen (AID 1346798); further: nearly all actives have a fitted effect of over 50% in size; further: potency means the concentration at half of the fitted maximal effect
Method in brief: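 ATP content as viability readout: CellTiter-Glo luminescence, 30 min room temperature, in PR-UAS-bla HEK293T cells after 16 hr compound/R5020 treatment at 37C and 5% CO2.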

[3] = qHTS assay to identify small molecule agonists of the progesterone receptor (PR) signaling pathway - cell viability counter screen (AID 1346799; calls by dose curve; further: nearly all actives have a fitted effect of over 45% in size; further: potency means the concentration at half of the fitted maximal effect)
Method in brief: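 Cytotoxicity in PR-bla HEK293T cells: 16 h compound, 37C; CellTiter-Glo added post-FRET read; luminescence after 30 min RT.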

[4] = qHTS assay to identify small molecule antagonists of the TGF-beta/Smad signaling pathway - cell viability counter screen (AID 1346824); further: nearly all actives have a fitted effect of over 50% in size; further: potency means the concentration at half of the fitted maximal effect
Method in brief: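 Cytotoxicity counter-screen run in the same wells as the beta-lactamase Smad reporter read: CellTiter-Glo luminescence after 30 min at room temperature. HEK 293T SBE-bla cells had 5 hr compound exposure at 37 C with TGF-beta1 (0.25 ng/mL stock).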

[5] = qHTS assay to identify small molecule agonists of the TGF-beta/Smad signaling pathway - cell viability counter screen (AID 1346829); further: nearly all actives have a fitted effect of over 45% in size; further: potency means the concentration at half of the fitted maximal effect
Method in brief: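 SBE-bla HEK 293T cells plated overnight, compound exposure 5 hr at 37 C. Viability read in the same wells by CellTiter-Glo luminescence after 30 min at room temperature, following the beta-lactamase read.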

[6] = qHTS assay to identify small molecule agonists of the TGF-beta/Smad signaling pathway (AID 1346859; active means well fitted activation curve with a large enough effect in the signal ratio in the repeat runs, not every such curve was filed as active; the % refers to the signal ratio; further: series mostly up to about 77 µM)
Method in brief: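 Stable Smad binding element-beta-lactamase HEK 293T cells; 5 hr compound exposure at 37 C under 5% CO2; 2 hr room-temperature substrate step; fluorescence excited at 405 nm, collected at 460 nm and 530 nm.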

[7] = molecular target: Thyrotropin-releasing hormone receptor (Homo sapiens) (UniProt P34981); experiment: qHTS assay to identify small molecule antagonists of the thyrotropin-releasing hormone receptor (TRHR) signaling pathway (AID 1346877; active means well fitted inhibition curve with a large enough effect in the repeat runs, not every such curve was filed as active; further: potency means the concentration at half of the fitted maximal effect)
Chain of Thyrotropin-releasing hormone receptor (Homo sapiens) (P34981 whole entry, looked up): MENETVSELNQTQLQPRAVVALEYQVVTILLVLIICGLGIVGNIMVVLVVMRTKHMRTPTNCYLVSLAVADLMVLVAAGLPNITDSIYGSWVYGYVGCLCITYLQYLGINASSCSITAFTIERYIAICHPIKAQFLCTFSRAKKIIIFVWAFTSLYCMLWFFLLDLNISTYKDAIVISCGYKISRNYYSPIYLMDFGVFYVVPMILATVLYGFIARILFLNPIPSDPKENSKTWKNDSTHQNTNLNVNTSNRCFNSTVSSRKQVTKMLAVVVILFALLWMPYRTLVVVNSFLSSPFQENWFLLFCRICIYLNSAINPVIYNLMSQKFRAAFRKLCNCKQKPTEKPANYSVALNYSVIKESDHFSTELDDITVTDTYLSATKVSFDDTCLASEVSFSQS
Method in brief: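 Overnight-plated (18 h, 37 °C) HEK293 cells expressing TRHR were dye-loaded 2 h, treated with compound, then stimulated with TRH at 1 nM final. Fluorescence intensity was captured every second for 3 min.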

[8] = molecular target: Progesterone receptor (Homo sapiens) (UniProt P06401); experiment: qHTS assay to identify small molecule antagonists of the progesterone receptor (PR) signaling pathway (AID 1346795; active means well fitted inhibition curve with a large enough effect in the signal ratio in the repeat runs, not every such curve was filed as active; the % refers to the signal ratio; further: potency means the concentration at half of the fitted maximal effect)
Chain of Progesterone receptor (Homo sapiens) (P06401 whole entry, looked up): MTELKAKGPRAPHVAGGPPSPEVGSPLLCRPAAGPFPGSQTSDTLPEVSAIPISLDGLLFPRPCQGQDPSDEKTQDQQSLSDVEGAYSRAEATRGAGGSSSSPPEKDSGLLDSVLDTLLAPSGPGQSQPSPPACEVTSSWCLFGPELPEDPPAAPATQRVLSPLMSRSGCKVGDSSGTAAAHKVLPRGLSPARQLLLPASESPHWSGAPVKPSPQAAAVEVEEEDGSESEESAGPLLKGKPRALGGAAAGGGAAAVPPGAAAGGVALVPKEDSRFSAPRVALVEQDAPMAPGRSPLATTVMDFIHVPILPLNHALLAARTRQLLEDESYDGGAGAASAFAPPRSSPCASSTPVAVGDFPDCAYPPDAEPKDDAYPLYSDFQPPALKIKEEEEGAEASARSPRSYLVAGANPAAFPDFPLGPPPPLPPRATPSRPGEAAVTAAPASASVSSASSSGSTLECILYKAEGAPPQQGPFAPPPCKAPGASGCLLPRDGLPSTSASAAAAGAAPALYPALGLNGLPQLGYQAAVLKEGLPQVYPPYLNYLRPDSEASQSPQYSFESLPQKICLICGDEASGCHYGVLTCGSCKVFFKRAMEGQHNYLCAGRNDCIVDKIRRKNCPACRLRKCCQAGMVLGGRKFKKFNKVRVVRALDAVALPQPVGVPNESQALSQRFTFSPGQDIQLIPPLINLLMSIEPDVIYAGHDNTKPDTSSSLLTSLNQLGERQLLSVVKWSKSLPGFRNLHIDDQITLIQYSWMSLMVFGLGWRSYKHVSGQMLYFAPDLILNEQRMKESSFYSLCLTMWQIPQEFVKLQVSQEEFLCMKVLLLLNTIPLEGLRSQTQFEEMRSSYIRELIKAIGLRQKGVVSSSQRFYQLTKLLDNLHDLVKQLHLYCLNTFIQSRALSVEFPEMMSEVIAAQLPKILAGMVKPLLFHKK
Method in brief: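 Inhibition of R5020-induced (1 nM final) beta-lactamase reporter signal in PR-UAS-bla HEK293T cells was scored by FRET fluorescence after overnight (16 hr) compound treatment.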

[9] = molecular target: Thyrotropin-releasing hormone receptor (Homo sapiens) (UniProt P34981); experiment: qHTS assay to identify small molecule agonists of the thyrotropin-releasing hormone receptor (TRHR) signaling pathway (AID 1346891; calls by dose curve; further: potency means the concentration at half of the fitted maximal effect;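 on activation: HEK293 cells expressing TRHR with calcium dye readout; series mostly up to about 58 µM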)
Method in brief: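 In 1536-format, 1500 TRHR-Hek293 cells per well grew 18 h, took up calcium dye for 2 h at 37 °C, received compound, and were read kinetically; 15-point titrations, triplicates.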

[10] = molecular target: Progesterone receptor (Homo sapiens) (UniProt P06401); experiment: qHTS assay to identify small molecule agonists of the progesterone receptor (PR) signaling pathway (AID 1346784; calls by dose curve; further: nearly all actives have a fitted effect of over 30% in size)
Method in brief: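 Using charcoal-stripped serum (2%) to limit endogenous steroids, PR-UAS-bla HEK 293T cells received compounds for 16 hr at 37C after 6 hr plating; beta-lactamase FRET fluorescence was recorded following 2 hr substrate loading at room temperature.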

Measured: Potency

Cc1ccn2nc(S(=O)(=O)Nc3c(F)cccc3F)nc2n1
not listed: [8] | [9] | [10]
inactive: all other assays above

CC#C[C@]1(O)CC[C@H]2[C@@H]3C[C@H](C)C4=CC(=O)CC[C@]4(C)[C@H]3CC[C@@]21C
not listed: [2] | [3] | [10]
inactive: all other assays above

O=[N+]([O-])c1cccc2cccc([N+](=O)[O-])c12
active: [8] 27.4 µM
not listed: [2] | [3] | [10]
inactive: all other assays above

C=CC(=O)[O][Sn]([CH2]CCC)([CH2]CCC)[CH2]CCC
active: [1] 10.9 µM | [2] 4.33 µM | [4] 2.45 µM | [5] 1.95 µM | [7] 13.5 µM | [9] 17.4 µM

O=c1[nH]c2cc(Cl)ccc2n1C1CCNCC1
not listed: [3] | [5] | [10]
inactive: all other assays above

O=c1[nH]c(Cl)c(Cl)cc1Cl
inactive: [1] | [8] | [4] | [5] | [7] | [9]

CC(C)[C@@H](Nc1ccc(C(F)(F)F)cc1Cl)C(=O)OC(C#N)c1cccc(Oc2ccccc2)c1 (stereo partly drawn)
inactive: [1] | [2] | [6]

CN/C(=N\[N+](=O)[O-])NCc1cnc(Cl)s1
inactive: [10] | [8] | [3] | [4] | [5] | [6]

COP(=S)(OC)Oc1nc(Cl)c(Cl)cc1Cl
inactive: [1] | [4] | [6] | [7] | [9]

O=C(Cl)c1ccccc1F
inactive: [10] | [8] | [3] | [4] | [6]

O=C1C(Cl)=C(Cl)C(=O)C(Cl)=C1Cl
not listed: [1] | [4] | [6]
inactive: all other assays above

O=C(N[C@H]1N=C(c2ccccc2F)c2cccc3c2N(CC3)C1=O)c1cc2ccccc2[nH]1
not listed: [1]
inactive: all other assays above

CCOC(=O)CCN(SN(C)C(=O)Oc1cccc2c1OC(C)(C)C2)C(C)C
not listed: [1] | [7] | [9]
inactive: all other assays above

COC(=O)c1cc(Oc2ccc(Cl)cc2Cl)ccc1[N+](=O)[O-]
active: [8] 15.4 µM
inactive: [10] | [4] | [5] | [6]

CCN(CC)CCc1c[nH]c2ccccc12
inactive: [10] | [4] | [6] | [7] | [9]
active: [2] 90.4 µM

Nc1cc(Cl)ccc1Cl
not listed: [1] | [2] | [5]
inactive: all other assays above

CC1(C)C(C=C(Cl)Cl)C1C(=O)OC(C#N)c1ccc(F)c(Oc2ccccc2)c1 (stereo not drawn)
active: [8] 13.7 µM
not listed: [1]
inactive: all other assays above

ClC1=C(Cl)[C@]2(Cl)[C@H]3[C@H]([C@@H]4C=C[C@H]3C4)[C@@]1(Cl)C2(Cl)Cl
active: [8] 21.7 µM
inactive and 49 µM (active): [5]
not listed: [1]
inactive: all other assays above

c1ccc(Nc2ccc(Nc3ccccc3)cc2)cc1
inactive: [10] | [4] | [5] | [6] | [7]
active: [8] 6.09 µM

CNN
inactive: [10] | [8] | [2] | [3] | [4] | [6]

c1ccc2nc(N3CCNCC3)ccc2c1
inactive: [10] | [8] | [4] | [6] | [7] | [9]

CCCCCCC[CH2][Sn]([Cl])([Cl])[CH2]CCCCCCC
inactive: [1] | [4] | [6] | [7]

CN1CCc2cc(Cl)c(O)cc2[C@H]2c3ccccc3CC[C@@H]21
inactive: [10] | [2] | [4] | [5] | [6]

Nc1ccccc1-c1ccccc1
inactive: [10] | [4] | [6] | [7] | [9]
active: [3] 30.5 µM

CC(=O)[O-].CC(=O)[O-].CC(=O)[O-].[Cr+3]
not listed: [1] | [7] | [9]
inactive: all other assays above

Fc1ccc(C(OCCN2CCN(CCCc3ccccc3)CC2)c2ccc(F)cc2)cc1
active: [1] 29.8 µM | [5] 23.9 µM
inactive: [6] | [7] | [9]

CCOP(=S)(NC(C)C)Oc1ccccc1C(=O)OC(C)C (stereo not drawn)
inactive: [1] | [4] | [5] | [7] | [9]
